Hit rate of the full screen: of about 5,500 compounds, about 2,000 (36%) were called active. Another 18% or so got no clear call; they are omitted. Cut-off read from the data, not from the text of the source: active = normalized growth mostly below about 0.91 (no sharp cut-off); inconclusive = no clear call, values can overlap the other calls; inactive = mostly above about 0.92. Some of the results follow.
Assay: chemical genetic growth profiling, strain panel (AID 1159580);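 note: tested at 20 µM; growth read once vehicle control cultures reached saturation at 30 °C; 1 = growth at the plate median or of vehicle wells; lower values mean less growth of the strain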
Settings: growth OD

Measured: normalized growth

CCn1cc(C(=O)O)c(=O)c2cnc(N3CCCC3)nc21
inactive: S. cerevisiae deletion strains, locus YKL009W, strain mrt4, hits give low values 0.987 | S. cerevisiae deletion strains, locus YKL068W, hits give low values 1 | S. cerevisiae deletion strains, locus YKL085W, strain MDH1 (second series), hits give low values 0.998 | S. cerevisiae deletion strains, locus YKL085W, strain MDH1, hits give low values 0.998 | S. cerevisiae deletion strains, locus YKL160W, strain elf1, hits give low values 0.975 | S. cerevisiae deletion strains, locus YKL190W, strain CNB1, hits give low values 1 | S. cerevisiae deletion strains, locus YKR001C, strain vps1, hits give low values 0.943 | S. cerevisiae deletion strains, locus YKR026C, strain gcn3, hits give low values 1.02 | S. cerevisiae deletion strains, locus YKR091W, strain srl3, hits give low values 1 | S. cerevisiae deletion strains, locus YLL001W, strain dnm1, hits give low values 1.02 | S. cerevisiae deletion strains, locus YLL026W, hits give low values 1 | S. cerevisiae deletion strains, locus YLL041C, strain sdh2, hits give low values 0.993 | S. cerevisiae deletion strains, locus YLR027C, strain aat2, hits give low values 0.996 | S. cerevisiae deletion strains, locus YLR039C, strain RIC1, hits give low values 0.935 | S. cerevisiae deletion strains, locus YLR058C, strain SHM2, hits give low values 1.01 | S. cerevisiae deletion strains, locus YLR102C, strain apc9, hits give low values 1 | S. cerevisiae deletion strains, locus YLR113W, strain HOG1, hits give low values 0.986 | S. cerevisiae deletion strains, locus YLR221C, strain rsa3, hits give low values 0.994 | S. cerevisiae deletion strains, locus YLR258W, strain gsy2, hits give low values 1.02 | S. cerevisiae deletion strains, locus YLR262C, strain YPT6, hits give low values 0.904 | S. cerevisiae deletion strains, locus YLR268W, strain sec22, hits give low values 0.972 | S. cerevisiae deletion strains, locus YLR320W, strain mms22, hits give low values 1.03 | S. cerevisiae deletion strains, locus YLR330W, strain CHS5, hits give low values 1.01 | S. cerevisiae deletion strains, locus YLR342W, strain FKS1 (second series), hits give low values 1.04 | S. cerevisiae deletion strains, locus YLR342W, strain FKS1, hits give low values 1 | S. cerevisiae deletion strains, locus YLR357W, strain rsc2, hits give low values 1.01 | S. cerevisiae deletion strains, locus YLR370C, strain arc18, hits give low values 0.981 | S. cerevisiae deletion strains, locus YLR371W, strain rom2, hits give low values 0.998 | S. cerevisiae deletion strains, locus YLR384C, strain iki3, hits give low values 1.01 | S. cerevisiae deletion strains, locus YLR418C, strain cdc73, hits give low values 1.09 | S. cerevisiae deletion strains, locus YML016C, strain PPZ1, hits give low values 0.999 | S. cerevisiae deletion strains, locus YML032C, strain rad52, hits give low values 0.999 | S. cerevisiae deletion strains, locus YML120C, strain ndi1, hits give low values 0.981 | S. cerevisiae deletion strains, locus YML124C, strain tub3, hits give low values 0.993 | S. cerevisiae deletion strains, locus YMR058W, strain fet3, hits give low values 1 | S. cerevisiae deletion strains, locus YMR078C, strain ctf18, hits give low values 1 | S. cerevisiae deletion strains, locus YMR125W, strain sto1, hits give low values 1.01 | S. cerevisiae deletion strains, locus YMR129W, hits give low values 1 | S. cerevisiae deletion strains, locus YMR205C, strain PFK2, hits give low values 1.06 | S. cerevisiae deletion strains, locus YMR223W, strain ubp8, hits give low values 0.98 | S. cerevisiae deletion strains, locus YMR231W, strain pep5, hits give low values 1 | S. cerevisiae deletion strains, locus YMR263W, strain SAP30, hits give low values 1.01 | S. cerevisiae deletion strains, locus YMR307W, strain GAS1, hits give low values 1.06 | S. cerevisiae deletion strains, locus YNL067W, strain RPL9B, hits give low values 0.998 | S. cerevisiae deletion strains, locus YNL071W, strain lat1, hits give low values 1 | S. cerevisiae deletion strains, locus YNL128W, strain TEP1, hits give low values 1.05 | S. cerevisiae deletion strains, locus YNL153C, strain GIM3, hits give low values 0.996 | S. cerevisiae deletion strains, locus YNL183C, strain NPR1, hits give low values 0.924 | S. cerevisiae deletion strains, locus YNL209W, strain ssb2, hits give low values 0.993 | S. cerevisiae deletion strains, locus YNL233W, strain BNI4, hits give low values 1.02 | S. cerevisiae deletion strains, locus YNL248C, strain rpa49, hits give low values 0.956 | S. cerevisiae deletion strains, locus YNL250W, strain rad50, hits give low values 0.996 | S. cerevisiae deletion strains, locus YNL271C, strain bni1, hits give low values 1.02 | S. cerevisiae deletion strains, locus YNL298W, strain CLA4, hits give low values 1 | S. cerevisiae deletion strains, locus YNL307C, strain MCK1, hits give low values 1.03 | S. cerevisiae deletion strains, locus YNL322C, strain KRE1 (second series), hits give low values 1 | S. cerevisiae deletion strains, locus YNL322C, strain KRE1, hits give low values 0.999 | S. cerevisiae deletion strains, locus YNR049C, strain mso1, hits give low values 0.984 | S. cerevisiae deletion strains, locus YNR052C, strain pop2, hits give low values 0.961 | S. cerevisiae deletion strains, locus YOL006C, strain TOP1, hits give low values 1.06 | S. cerevisiae deletion strains, locus YOL012C, strain htz1 1.62 | S. cerevisiae deletion strains, locus YOL147C, strain pex11, hits give low values 0.998 | S. cerevisiae deletion strains, locus YOR001W, strain rrp6, hits give low values 0.958 | S. cerevisiae deletion strains, locus YOR061W, strain CKA2, hits give low values 1 | S. cerevisiae deletion strains, locus YOR069W, strain VPS5, hits give low values 1 | S. cerevisiae deletion strains, locus YOR070C, strain gyp1, hits give low values 1.01 | S. cerevisiae deletion strains, locus YOR080W, strain dia2, hits give low values 1.01 | S. cerevisiae deletion strains, locus YOR083W, strain WHI5, hits give low values 0.968 | S. cerevisiae deletion strains, locus YOR106W, strain vam3, hits give low values 0.936 | S. cerevisiae deletion strains, locus YOR136W, strain idh2, hits give low values 0.999 | S. cerevisiae deletion strains, locus YOR144C, strain elg1, hits give low values 0.988 | S. cerevisiae deletion strains, locus YOR184W, strain ser1, hits give low values 0.978 | S. cerevisiae deletion strains, locus YOR231W, strain MKK1, hits give low values 0.983 | S. cerevisiae deletion strains, locus YOR265W, strain rbl2, hits give low values 1.01 | S. cerevisiae deletion strains, locus YOR270C, strain vph1, hits give low values 1.02 | S. cerevisiae deletion strains, locus YOR290C, strain snf2, hits give low values 0.994 | S. cerevisiae deletion strains, locus YOR316C, strain cot1, hits give low values 1 | S. cerevisiae deletion strains, locus YPL051W, strain arl3, hits give low values 0.981 | S. cerevisiae deletion strains, locus YPL055C, strain LGE1, hits give low values 1.02 | S. cerevisiae deletion strains, locus YPL078C, strain atp4, hits give low values 0.974 | S. cerevisiae deletion strains, locus YPL106C, strain sse1, hits give low values 1.03 | S. cerevisiae deletion strains, locus YPL240C, strain hsp82, hits give low values 0.986 | S. cerevisiae deletion strains, locus YPL241C, strain CIN2, hits give low values 1.01 | S. cerevisiae deletion strains, locus YPL256C, strain CLN2, hits give low values 0.98 | S. cerevisiae deletion strains, locus YPR119W, strain clb2, hits give low values 0.996 | S. cerevisiae deletion strains, locus YPR141C, strain kar3, hits give low values 1 | S. cerevisiae deletion strains, locus YPR163C, strain tif3, hits give low values 1.02 | S. cerevisiae deletion strains, locus YPR167C, strain met16, hits give low values 0.986 | S. cerevisiae deletion strains, strain wtn01, hits give low values 0.987 | S. cerevisiae strains, strain wild type, hits give low values 1.01
active: S. cerevisiae deletion strains, locus YLR262C, strain YPT6 (second series), hits give low values 0.789

— PubChem BioAssay AID1159580 (chemical genetic matrix, 2015)
